Assay results reported in PubChem BioAssay (NCI).
The panel holds about 83,000 compounds, 20% with a hit somewhere; the sample as a whole holds those more often.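 Results are percent growth after 48 hours of single-concentration exposure. 100 means growth as in untreated cells, lower positive values show inhibition; negative values down to -100 show cell death.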 Unmarked numbers belong to inactive results. Active and inactive are the calls of the source. Rule for the calls: active = growth percent below 10; inactive = the rest.

Columns and labels:
Experiment in all cases: NCI-60 one-dose screen, 48 h (100 = growth as untreated, 0 = no growth, -100 = all killed)
Settings in all cases: 10 µM unless noted
HCT-15 colon = system: HCT-15 colon
HT29 colon = system: HT29 colon
SNB-75 CNS = system: SNB-75 CNS
SNB-19 CNS = system: SNB-19 CNS
U251 CNS = system: U251 CNS
PC-3 prostate = system: PC-3 prostate
SK-MEL-5 melanoma = system: SK-MEL-5 melanoma
UACC-62 melanoma = system: UACC-62 melanoma
LOX IMVI melanoma = system: LOX IMVI melanoma
SK-MEL-28 melanoma = system: SK-MEL-28 melanoma
SK-MEL-2 melanoma = system: SK-MEL-2 melanoma
EKVX NSCLC = system: EKVX NSCLC
SN12C renal = system: SN12C renal
UO-31 renal = system: UO-31 renal
TK-10 renal = system: TK-10 renal
ACHN renal = system: ACHN renal
CAKI-1 renal = system: CAKI-1 renal
A498 renal = system: A498 renal
CCRF-CEM leukemia = system: CCRF-CEM leukemia
MOLT-4 leukemia = system: MOLT-4 leukemia

| Compound | growth (HCT-15 colon) | growth (HT29 colon) [%] | growth (SNB-75 CNS) | growth (SNB-19 CNS) [%] | growth (U251 CNS) | growth (PC-3 prostate) [%] | growth (SK-MEL-5 melanoma) | growth (UACC-62 melanoma) [%] | growth (LOX IMVI melanoma) [%] | growth (SK-MEL-28 melanoma) [%] | growth (SK-MEL-2 melanoma) [%] | growth (EKVX NSCLC) | growth (SN12C renal) | growth (UO-31 renal) | growth (TK-10 renal) | growth (ACHN renal) | growth (CAKI-1 renal) [%] | growth (A498 renal) | growth (CCRF-CEM leukemia) [%] | growth (MOLT-4 leukemia) |
| --- | --- | --- | --- | --- | --- | --- | --- | --- | --- | --- | --- | --- | --- | --- | --- | --- | --- | --- | --- | --- |
| COc1ccc(NC(=O)Nc2nc3ccc([N+](=O)[O-])cc3s2)cc1 | 9.87% (active) | 58.1 | 62.3% | 14.6 | 0.863% (active) | 10.5 | -70.7% (active) | 36.2 | 33.8 | 47.7 | 33.4 | 9.23% (active) | 9.66% (active) | -5.06% (active) | 29.7% | 10.8% | 13.9 | 21.8% | 11.2 | 8.05% (active) |
| COc1ccc(NC(=O)Cn2c(/C=C/c3cccc(Br)c3)nc3ccccc3c2=O)cc1 | 70.9% | 51.9 | -29.7% (active) | 49.3 | -1.66% (active) | 79.3 | 78.5% | 68.4 | 28.8 | 70.2 | 80.3 | 81.8% | 5.79% (active) | -60.6% (active) | -39.4% (active) | -51.1% (active) | 55.7 | -51.1% (active) | 86.8 | 86.5% |
| COc1ccc2oc(=O)c(-c3csc(N/N=C(\C)c4cc(OC)c(OC)c(OC)c4)n3)cc2c1 | 86.8% | 113 | 154% | 86.6 | 92.3% | 67.6 | 69.6% | 93.1 | 86.6 | 102 | 99.7 | 94.7% | 80.5% | 90.8% | 94.2% | 78.7% | 97.8 | 145% | 81.3 | 81% |
